Screens (PubChem BioAssay)
Shown is part of a subset that was picked to be rich in hits.
Pf Dd2 inh = qHTS Primary assay for Inhibitors of Plasmodium falciparum Dd2 growth in vitro | P. falciparum Dd2 growth, SYBR Green, 72 h | Potency, µM (doses to about 28.9 µM), most hits filed as inhibitors | 120,000 tested, 4.3% active | AID 1347417, 2020; active means well fitted inhibition curve with a large enough effect; further: nearly all actives have a fitted effect of over 65% in size
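Readout: SYBR Green fluorescence, 485 nm excitation, 535 nm emission, after ~16 h lysis at 37C. Before that, Dd2-infected red cells (2.5% hematocrit) grew 72 h with compound, 29 uM top final concentration.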
Of the large screens only hits and unclear results are named; the others gave an inactive call.

COc1nc2c(cc1CNC(=O)c1ccc(F)cc1)C(=O)N(C1CCCC1)C2	none
CCCn1c(C)c(CC(=O)N2CCOCC2)c2c1CC(C)(C)CC2=O	none
CCOc1ccc(CC(=O)NC2CCc3n[nH]c(=O)n3CC2)cc1OCC (stereo unspecified)	none
CC(C)(C)OC(=O)N1CCC(c2c(C(=O)N3CCCCC3)cnn2-c2cccc(F)c2)CC1	none
Cc1ccc(-n2c(C3CCN(C(=O)c4cc(C)cc(C)c4)CC3)n[nH]c2=O)cc1	none
CN1C(=O)CCC2(CNC(=O)Cc3c[nH]c4ccccc34)CCCC=C12 (stereo unspecified)	none
CCOc1ccc(/C=C/c2nc3ccccc3n2S(=O)(=O)c2cccc(Cl)c2)cc1	Pf Dd2 inh 3.55µM
CC(O)CN1CC2(CCC1=O)CCN(CCCn1ccnc1)CC2 (stereo unspecified)	none
CN1C[C@@H](NS(=O)(=O)c2ccccc2)C[C@H]1c1nc(-c2cnccn2)no1	none
CCN1CCC(O)(c2csc(CN(CC)CC)n2)CC1	none
O=C1NCCC[C@@H]1NC(=O)[C@@H]1CN(C(=O)C2CCCCC2)CCN1C(=O)c1cccc(F)c1	none
CN(Cc1cccnc1)C1CN(C(=O)C2CCC2)C1	none
COc1ccc2nc([C@H]3CCN(C4CCCCC4)C3)[nH]c2c1	none
CN1C(=O)C2(CCN(C(=O)CCc3ccccc3)C2)c2ccccc21 (stereo unspecified)	none
Cc1ccc2nc(COCC(=O)N[C@H]3CC[C@@H]4CCC[C@@H]43)[nH]c2c1	none
O=c1c2ccccc2nc(/C=C/c2ccccc2)n1-c1ccccc1F	none
COc1ccc(C(=O)N2CCCC2C(=O)Nc2ccccc2Oc2cccnc2)o1 (stereo unspecified)	none
CCOc1ccc(C(=O)Nc2ccc(S(=O)(=O)N(Cc3ccccc3)c3ccccc3)cc2)cc1	Pf Dd2 inh 10µM
Cn1c(=O)c2cc(C(=O)NCCCN3CCN(c4ccccc4F)CC3)sc2c2ccccc21	none
C[C@@H](NC(=O)C12CC3CC(CC(C3)C1)C2)c1onc(-c2ccccc2)c1C(=O)O	none
COc1cccc(CC(=O)NCC(=O)N2CCCCCCNC(=O)CC2c2ccccc2)c1 (stereo unspecified)	none
O=C1NC2(CCN(Cc3ccc(F)cc3)CC2)COc2ccccc21	Pf Dd2 inh 3.2µM
O=C(C1CC1)N1CCCN(Cc2ccc3c(c2)OCO3)c2ccccc21	Pf Dd2 inh 8.9µM
COc1cc(Cl)c(C)cc1NC(=O)c1ccc(CN2C(=O)CCn3nc(C)cc32)cc1	none
OCc1ccc(CN2Cc3[nH]cnc3C[C@H]2c2nc(-c3ccncc3)no2)o1	Pf Dd2 inh 14.1µM
Cc1c(Cl)cccc1NC(c1ccc(F)cc1)c1nnc(-c2ccccc2)o1 (stereo unspecified)	none
CCCNC(=O)C(NC(=O)c1cccc(OC)c1)C1CCN(C(=O)c2cccc(F)c2)CC1 (stereo unspecified)	none
Cc1ccsc1C(=O)N1CCC2(CC1)CC(N(Cc1ccc(F)cc1)C1CC1)CCO2 (stereo unspecified)	Pf Dd2 inh 10µM
O=C(NC(C(=O)NCc1ccco1)C1CCN(C(=O)C2CC2)CC1)c1ccccc1 (stereo unspecified)	none
N#Cc1cccc(CN[C@@H]2CO[C@H](CNS(=O)(=O)c3ccccc3)[C@H]2O)c1	none
COc1ccc(Nc2cc(C)c3cc(NC(=O)COc4cccc(C)c4)ccc3n2)cc1	Pf Dd2 inh 4µM
COc1ccc(CC(=O)Nc2ccc3n(c2=O)C[C@H]2C[C@@H]3CN(C(=O)c3ccc4ccccc4c3)C2)cc1	none
CC[C@H]1CN(C(=O)NC(C)C)CC[C@H]1CC(=O)NC1CC1	none
Cc1ccc(-n2ncc(C(=O)NC3CCCC3)c2C2CCN(C(=O)OC(C)(C)C)CC2)c(C)c1	Pf Dd2 inh 10µM
CCc1nc(-c2ccc(OC3CCN(C(=O)c4sc(C)nc4C)C3)cc2)no1 (stereo unspecified)	none
O=C1Nc2ccc(-c3ccccc3)cc2C(=O)N2CCN(C(=O)c3cccs3)C[C@H]12	none
Cc1cc(OCCN2CCOCC2)c(C)c2c1CC[C@@H]([C@H](C)C(=O)N1CCOCC1)C2	none
CCc1nc2c(=O)n(CC(=O)NCCC3=CCCCC3)nc(C)c2s1	none
CCCN1CCN(c2cc3c(cc2F)c(=O)c(S(=O)(=O)c2ccc(Cl)cc2)cn3C)CC1	Pf Dd2 inh 10µM
O=C(C1CCN(c2cnn(Cc3ccccc3)c(=O)c2)C1)N1CCCC1 (stereo unspecified)	none
CC(C)NC(=O)C1CCC(=O)N1C1CCNCC1 (stereo unspecified)	none
CN(Cc1ccccc1)C(=O)c1ccc(CSc2nc3cccnc3n2Cc2ccccc2)cc1	Pf Dd2 inh 10µM
O=C(NCc1nc(-c2cccc(F)c2)c(-c2ccccn2)[nH]1)[C@@H]1C[C@@H](O)CN1	none
CCOc1ccc(Cn2c(CNS(=O)(=O)c3cccc(Cl)c3)nc3cccnc32)cc1	none
Cc1ccc(CN2CCCN(Cc3ccncc3)C(c3ccccc3)CC(=O)NCC2)o1 (stereo unspecified)	Pf Dd2 inh 1.8µM
CCC(C)NC(=O)C1COC2(CCN(C(=O)c3ccc(OC)cc3)CC2)N1C(=O)c1ccc(C)cc1 (stereo unspecified)	none
Cc1cccc(NC(=O)Cn2c(=O)n(CC3CCC(C(=O)NCCc4ccccc4)CC3)c(=O)c3ccccc32)c1 (stereo unspecified)	Pf Dd2 inh 11µM
Cn1nc2n(c1=O)CCC(NC(=O)c1cncc(Br)c1)CC2 (stereo unspecified)	none
CC(C)CN1CCN(C2CCOC3(CCN(C(=O)c4ccnn4C)CC3)C2)CC1 (stereo unspecified)	none
O=C1CCC2(CCN(C/C=C/c3ccccc3)CC2)CN1CCCn1ccnc1	Pf Dd2 inh 10µM
COc1ccc(C(C(=O)O)N2CCN(Cc3csc(C)n3)CC2)cc1C (stereo unspecified)	none
Cc1c(CN(C)Cc2cccc(C(=O)Nc3ccc(C#N)cc3)c2)cnn1C	none
CC(C)c1noc(CC2CCN(C(=O)c3cccc(N(C)C)c3)CC2)n1	none
Cc1ccsc1C(=O)N1CCN(c2cc(-c3ccccc3)[nH]n2)CC1	none
CCn1ccc(C(=O)NCCc2noc(-c3ccncc3)n2)n1	none
Cc1cccc(-c2ccc3c(c2)C(=O)N2CC[C@H](NC(=O)c4cnccn4)C[C@H]2C(=O)N3)c1C	none
COc1ccc(C(CNC(=O)c2oc3ccccc3c2C)N2CCCCC2)cc1 (stereo unspecified)	none
CCOCCN1C(=O)COC[C@@H]1[C@H](O)c1ccc(NC(=O)Nc2ccccc2)cc1	none
COc1ccc(-c2cc(N3CCCN(C(=O)CCCc4ccccc4)CC3)n[nH]2)cc1	Pf Dd2 inh 2.24µM
CN(C)C(=O)c1cc2c(s1)CCC(C(=O)NCc1ccncc1)C2 (stereo unspecified)	none
Cc1ccc(-c2nc(CNC(=O)[C@@H]3CCC[C@H](N)C3)[nH]c2-c2ccccn2)cc1	Pf Dd2 inh 10µM
Cc1cc(CN(C)Cc2cn(-c3cccc(F)c3)nc2-c2ccc(C)o2)n[nH]1	none
NC(=O)[C@@H](Cc1ccccc1)NC(=O)[C@@]1(O)C[C@@H](O)[C@H](O)[C@@H](NC(=O)c2cccnc2)C1	none
CCOc1ccc(NC(=O)CCn2cnc3onc(-c4ccc(F)cc4)c3c2=O)cc1	none
Cc1noc(C2CC3(CCN(C(=O)c4ocnc4C)CC3)CN2C)n1 (stereo unspecified)	none
CN1CC(=O)N(c2ccccc2)Cc2c1ncnc2N1CCCC1CO (stereo unspecified)	none
O=C(Nc1ccccc1)N1CCCC(CN2CCOCC2)CC1 (stereo unspecified)	none
CCc1noc(-c2ccn3c(CNC(=O)c4cc(C)ccc4C)nnc3c2)n1	none
CN(CC1CCOCC1)S(=O)(=O)Cc1ccccc1Cl	none
COc1ccccc1N1CCN(C(=O)C2CC(=O)N(c3n[nH]c4cccc(F)c34)C2)CC1 (stereo unspecified)	Pf Dd2 inh 7.1µM
CN(C)c1cccc(C(=O)N2CCCN(c3cc(-c4ccccc4)[nH]n3)CC2)c1	none
Cc1ccc(-c2nc(CCNC(=O)c3ccc(C)c(C)c3)cs2)cc1	none
O=C(CN1CC2CC(C1)[C@H]1CCCC(=O)N1C2)Nc1ccc(N2CCOCC2)cc1 (stereo partly specified)	none
Cn1nc(C2CCN(C(=O)C3CCCO3)CC2)c2c1CCOC2 (stereo unspecified)	none
Cc1noc(C)c1CN[C@@H]1C[C@H](CO)[C@@H](O)[C@H]1O	none
COC[C@@H]1CN(C(=O)Cc2ccc(OC)cc2)C[C@H]1c1nc(C)no1	none
Cc1cccc(CN2CCC(CNc3ncnc4onc(-c5ccc(Cl)cc5)c34)CC2)c1	none
CN(C)C(=O)C1CN(C(=O)c2ccccc2OC(F)(F)F)CC12CCOCC2 (stereo unspecified)	none
O=C(NCCCc1nc2ccccc2n1Cc1ccccc1)C1CCCCC1	none
O=C(CN1CCOCC1)N1CCC(N2C(=O)C3(CCCCC3)C2c2ccccc2)CC1 (stereo unspecified)	none
CNC(C)c1ccc(OC(F)(F)F)cc1 (stereo unspecified)	none
